Pf Dd2 inh: P. falciparum Dd2 growth inhibitors, primary screen, SYBR Green fluorescence, single dose replicates; 72 h; stronger effect = lower value; activity change, % at 10 µM; hit rate 2.3% among 94,000; AID 1159554, 2015; in the data active = activity change below about -80%; inconclusive = no clear call, values can overlap the other calls
T cruzi growth-1: T. cruzi intracellular proliferation inhibitors, primary screen, cell-based, beta-gal Tulahuen parasites, NIH3T3 host, luminescence; T. cruzi beta-gal in NIH3T3, GalScreen luminescence, 90 h; inhibition, % at 8.34 µM; hit rate 5.9% among 77,000; AID 624255, 2012;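 active = mean inhibition above about 93%, with at least 55% of replicates each passing it, limit read from the data, passing the limit was not always enough; inconclusive = only one of those two conditions holds; inactive = neither condition holds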
C diff growth: C. difficile growth inhibitors, primary screen, HTS; growth activity, negative = inhibition, % at 16 µg/mL (by protocol); AID 1259249, 2017; Clostridium difficile clinical isolate growth, OD600, 24 h; stronger effect = lower value; hit rate 0.25% among 86,000;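 active = mean growth activity at or below -80% and every replicate also at or below -80%; inconclusive = mean at or below -80% but some replicate above -80%; inactive = mean growth activity above -80%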
T cruzi growth-2: T. cruzi intracellular proliferation inhibitors, confirmation, cell-based, NIH3T3 host, beta-gal parasite, luminescence, cherry-pick; shares compounds with T cruzi growth-1; T. cruzi beta-gal in NIH3T3, GalScreen luminescence, 90 h; inhibition, % at 8.35 µM; hit rate 72% among 5,600; AID 651739, 2012;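 active = mean replicate inhibition above about 95% and at least 55% of replicates individually reaching it, limit read from the data; inconclusive = only one of the two criteria is met; inactive = neither criterion is met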
T cruzi growth-3: inhibitors of intracellular T. cruzi replication, confirmation, NIH3T3 host cells, beta-gal parasites, cherry-pick, set 2; shares compounds with T cruzi growth-1; T. cruzi beta-gal in NIH3T3, GalScreen luminescence, 90 h; inhibition, % at 2.09 µM; hit rate 21% among 5,600;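 active = mean inhibition above about 95%, with at least 55% of replicates also reaching it, limit read from the data; inconclusive = meets just one of the two conditions; inactive = meets neither condition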
3T3 cytotox: cytotoxicity in mouse NIH/3T3 fibroblasts, confirmation, cytotoxicity control for T. cruzi proliferation inhibitor project, cell-based, cherry-pick, single point | shares compounds with T cruzi growth-1 | NIH/3T3 viability, CellTiter-Glo ATP luminescence, 90 h | cytotoxicity (signal decrease), % at 8.35 µM | hit rate 14% among 5,600;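 active = mean signal decrease across replicates above about 35% based on untreated-well scatter, with enough replicates individually passing, limit read from the data; inconclusive = no rule stated though some were filed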
3T3 cytotox 2: NIH/3T3 fibroblast cytotoxicity, confirmation, cytotoxicity control, cell-based, cherry-pick, single point, set 2; NIH/3T3 viability, CellTiter-Glo ATP luminescence, 90 h; shares compounds with T cruzi growth-1; hit rate 56% among 5,600; inhibition, % at 24.9 µM;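 active = mean loss of cell viability signal at or above a set limit, and enough replicates individually reaching it; inconclusive = meets only the mean limit or only the replicate share; inactive = meets neither condition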
Large screens that a line does not name were inactive (follow-up assays come after a bar, where shown). Shown are actives, neighbours in structure and some others; about 6.7% of the full set was active somewhere.

COc1ccc(NC(=O)Nc2ccc3c(c2)C(=O)N([C@@H](C)CO)C[C@H](C)[C@@H](CN(C)S(=O)(=O)c2ccc(C)cc2)OCCCC[C@H](C)O3)cc1	T cruzi growth-1 101.8 (no result: C diff growth) | T cruzi growth-2 104.9 | T cruzi growth-3 inactive | 3T3 cytotox inactive | 3T3 cytotox 2 inactive
COCC(=O)Nc1ccc2c(c1)OC[C@H](C)N(Cc1cccc(F)c1)C[C@@H](C)[C@@H](OC)CN(C)C2=O	none (no result: C diff growth)
CO[C@H]1CN(C)C(=O)c2cc(NC(=O)c3ccno3)ccc2OC[C@H](C)N(S(C)(=O)=O)C[C@@H]1C	none (no result: C diff growth)
C[C@@H]1CN([C@H](C)CO)C(=O)c2cccc(NC(=O)C3CCOCC3)c2O[C@H]1CN(C)Cc1ccc(C(=O)Nc2ccccc2N)cc1	none (no result: T cruzi growth-1)
COc1ccc(CN(C)C[C@@H]2OCCCC[C@H](C)Oc3ccc(NS(=O)(=O)c4ccc(F)cc4)cc3C(=O)N([C@H](C)CO)C[C@@H]2C)cc1	none
C[C@H](CO)N1C[C@H](C)[C@@H](CN(C)C(=O)Nc2cccc3ccccc23)OCCCC[C@H](C)Oc2ccc(NS(=O)(=O)c3ccc(F)cc3)cc2C1=O	T cruzi growth-1 104.8 | T cruzi growth-2 105.9 | T cruzi growth-3 inconclusive | 3T3 cytotox inactive | 3T3 cytotox 2 inactive
O=C(C[C@H]1CC[C@@H](NC(=O)c2ccc3c(c2)OCO3)[C@@H](CO)O1)NCc1ccc(Cl)cc1	none
CC(=O)N(C)C[C@@H]1Oc2cc(-c3cccnc3)ccc2S(=O)(=O)N([C@H](C)CO)C[C@@H]1C	none (no result: C diff growth)
COc1ccc(NC(=O)N(C)C[C@H]2Oc3ccc(NC(=O)NC4CCCCC4)cc3CC(=O)N([C@H](C)CO)C[C@H]2C)cc1	none
Cc1cccc(CN(C)C[C@@H]2Oc3ncc(-c4cc5ccccc5o4)cc3C(=O)N([C@H](C)CO)C[C@@H]2C)c1	T cruzi growth-1 99 | T cruzi growth-2 106 | T cruzi growth-3 inactive | 3T3 cytotox 44 | 3T3 cytotox 2 104
C[C@@H]1CN([C@@H](C)CO)S(=O)(=O)c2ccc(-c3cccc(F)c3)cc2O[C@H]1CN(C)C(=O)c1cccc(F)c1	T cruzi growth-1 100.0 | T cruzi growth-2 98.1 | T cruzi growth-3 inactive | 3T3 cytotox 53.2 | 3T3 cytotox 2 39.9
C[C@H]1CN([C@@H](C)CO)S(=O)(=O)c2ccc(Br)cc2O[C@@H]1CN(C)Cc1ccncc1	T cruzi growth-1 99 | T cruzi growth-2 96 | T cruzi growth-3 inactive | 3T3 cytotox inactive | 3T3 cytotox 2 inactive
C[C@H](CO)N1C[C@H](C)[C@@H](CN(C)C(=O)c2ccccc2)Oc2ncc(C3=CCCCC3)cc2C1=O	none
O=C(C[C@@H]1CC[C@H]2[C@@H](COC[C@H](O)CN2C(=O)Nc2ccc(Cl)c(Cl)c2)O1)NCc1ccc(Cl)cc1	none
C[C@@H]1CN([C@@H](C)CO)C(=O)c2cc(NS(=O)(=O)c3ccc(Cl)cc3)ccc2O[C@@H]1CN(C)S(=O)(=O)c1ccc(Cl)cc1	T cruzi growth-1 inconclusive | T cruzi growth-2 113.5 | T cruzi growth-3 inactive | 3T3 cytotox inactive | 3T3 cytotox 2 64.6
COc1ccc(NC(=O)N(C)C[C@@H]2Oc3ncc(C#C[C@H](C)O)cc3C(=O)N([C@@H](C)CO)C[C@@H]2C)cc1	none
CN1c2ccc(-c3ccc(F)cc3)cc2[C@H]2[C@H](CCN2C(=O)Nc2cc(F)ccc2F)[C@H]1CO	none
Cc1ccc(S(=O)(=O)Nc2ccc3c(c2)C(=O)N([C@H](C)CO)C[C@@H](C)[C@H](CN(C)S(=O)(=O)c2ccc(F)cc2)OCCCC[C@@H](C)O3)cc1	T cruzi growth-1 109 | T cruzi growth-2 102 | T cruzi growth-3 inactive | 3T3 cytotox inactive | 3T3 cytotox 2 inactive
Cc1cccc(-c2ccc([C@@H]3[C@@H](CO)N4CCCCN(CCC(F)(F)F)C[C@H]34)cc2)c1	none
COCC(=O)Nc1ccc2c(c1)[C@H]1C[C@@H](CC(=O)NCc3ccncc3)O[C@H](CO)[C@H]1O2	none
CCNC(=O)C[C@@H]1CC[C@H]2[C@H](COc3ccc(NC(=O)Nc4ccc(Cl)cc4)cc3C(=O)N2C)O1	none
C[C@@H]1CCCCO[C@@H](CN(C)S(=O)(=O)c2ccc(F)cc2)[C@H](C)CN([C@H](C)CO)C(=O)c2cc(NC(=O)Nc3ccc(F)cc3)ccc2O1	Pf Dd2 inh -81.6, T cruzi growth-1 100.0 | T cruzi growth-2 104.1 | T cruzi growth-3 inactive | 3T3 cytotox inactive | 3T3 cytotox 2 inactive
C[C@H](CO)N1C[C@H](C)[C@@H](CN(C)S(=O)(=O)c2ccc(F)cc2)OCCCC[C@H](C)Oc2ccc(NC(=O)Nc3ccc4c(c3)OCO4)cc2C1=O	T cruzi growth-1 100 | T cruzi growth-2 110 | T cruzi growth-3 inactive | 3T3 cytotox inactive | 3T3 cytotox 2 inactive
C[C@H](CO)N1C[C@H](C)[C@@H](CN(C)Cc2ccncc2)Oc2cc(C#C[C@@H](C)O)ccc2S1(=O)=O	none
COc1ccc(NC(=O)Nc2cccc3c2O[C@H](CN(C)C(=O)NC(C)C)[C@H](C)CN([C@@H](C)CO)C3=O)cc1	none
Cc1ccc(-c2ccc([C@H]3[C@H](CO)N4CCCCN(S(=O)(=O)c5ccccc5C)C[C@@H]34)cc2)cc1	none
O=C(Nc1ccccc1)N1CCCCN2[C@H](CO)[C@@H](c3ccc(C#CC4CC4)cc3)[C@@H]2C1	none
COc1cccc(NC(=O)N(C)C[C@@H]2Oc3ncc(C4=CCCCC4)cc3C(=O)N([C@H](C)CO)C[C@H]2C)c1	none
C[C@H]1CN([C@@H](C)CO)C(=O)CCCn2nncc2CO[C@@H]1CN(C)Cc1ccc(C(=O)Nc2ccccc2N)cc1	T cruzi growth-1 102.7 | T cruzi growth-2 110.9 | T cruzi growth-3 inactive | 3T3 cytotox inactive | 3T3 cytotox 2 inactive
C[C@H]1CN([C@@H](C)CO)S(=O)(=O)c2ccc(C3=CCCC3)cc2O[C@@H]1CN(C)C(=O)c1ccc(F)cc1	none (no result: T cruzi growth-1)
C[C@H](CO)N1C[C@H](C)[C@@H](CN(C)Cc2ccncc2)OCc2ccccc2-c2ccccc2C1=O	T cruzi growth-1 inconclusive | T cruzi growth-2 inactive | T cruzi growth-3 inactive | 3T3 cytotox inactive | 3T3 cytotox 2 inactive

Bioassay records: PubChem, Broad Institute
